Most compounds without a hit are left out; they make up all but 22% or so of the library.
CYP2C19 inh – blockers of cytochrome P450 2C19 activity – biochemical, luminescence, ADME assay, primary screen. CYP2C19 Supersomes, luciferin-H EGE luminescence, 30 min. P33261. inhibition, % at 5 µM. 21% of 96,000 active;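 active = CYP2C19 inhibition above a set limit at 5 µM in the primary screen, cut at about 50% in these data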;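 also: plate controls were negative control wells for no effect and 2.5 mM tranylcypromine positive control for full effect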
Target sequence (P33261 whole entry, looked up): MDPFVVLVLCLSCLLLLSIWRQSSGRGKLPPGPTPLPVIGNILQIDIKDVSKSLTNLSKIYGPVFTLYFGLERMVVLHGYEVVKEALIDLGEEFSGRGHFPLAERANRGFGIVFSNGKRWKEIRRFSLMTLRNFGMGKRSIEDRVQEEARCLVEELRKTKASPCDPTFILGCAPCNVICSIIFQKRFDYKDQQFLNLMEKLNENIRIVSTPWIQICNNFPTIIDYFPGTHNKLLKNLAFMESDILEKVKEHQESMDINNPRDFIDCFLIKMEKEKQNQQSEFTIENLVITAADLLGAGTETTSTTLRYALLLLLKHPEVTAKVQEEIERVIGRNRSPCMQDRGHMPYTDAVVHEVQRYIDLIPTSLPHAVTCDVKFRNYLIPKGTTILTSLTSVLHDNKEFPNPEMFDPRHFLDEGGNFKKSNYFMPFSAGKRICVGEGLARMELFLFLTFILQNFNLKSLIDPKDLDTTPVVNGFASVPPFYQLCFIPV
CYP2C19 act – human CYP2C19 activators, primary screen, biochemical, luminescence; AID 1025, 2008; activation factor at 5 µM; Cytochrome P450 2C19 (Homo sapiens), P33261; 96,000 tested, under 10 active; recombinant CYP2C19, luciferin-H EGE luminescence; active compounds read high; 0 = fully inhibited enzyme, 1 = untreated enzyme;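 active = activation factor of at least 2 at 5 µM in the primary screen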;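 also: 0 = wells with 2.5 mM tranylcypromine and 1 = vehicle-only wells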
CYP2C9 act – human CYP2C9 activators, primary screen, biochemical, luminescence. recombinant CYP2C9, luciferin-H conversion; active compounds read high; factor 1 = untreated enzyme, 0 = blocked. activation factor at 5 µM. 1.4% of 96,000 active;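 active = activation factor of 2 or more for CYP2C9 at a 5 µM dose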;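 also: 0 = sulfaphenazole-blocked wells and 1 = vehicle-only wells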
CYP2C9 inhib – blockers of cytochrome P450 2C9 activity – biochemical, luminescence, ADME assay, primary screen | CYP2C9 Supersomes, luciferin-H conversion | inhibition, % at 5 µM | 20% of 96,000 active | AID 777, 2007;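 active = blocking of liver enzyme CYP2C9 beyond about 50% at 5 µM, limit read from the data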
Measles CPE – compounds protecting cells from measles virus cytopathic effect, primary screen, measles RdRp inhibitor project, single point, MLSMR library, absorbance; 1.5% of 140,000 active; protection (pct of control), % at 4 µM; AID 841, 2007; Measles virus-infected cells, CPE protection; in the data active = protection mostly above about 24%, no sharp cut-off; inactive = mostly below about 26%
Numbers without * were called inactive; / = no result shown.

SMILES | CYP2C19 inh | CYP2C19 act | CYP2C9 act | CYP2C9 inhib | Measles CPE
O=C(CN(c1ccc(F)cc1)S(=O)(=O)c1ccc2c(c1)OCCO2)NCc1cccnc1 | 94* | 0.1 | 0.2 | 84* | 13
CCN1CCN(c2nc(-c3ccncc3)nc3ccccc23)CC1 | 51* | 0.5 | 0.7 | 30 | 5
CCOC(=O)C(C(C)=O)c1c(Br)c(O)c(O)c2c(C(=O)c3ccc(C)cc3)coc12 (configuration not stated) | 32 | 0.7 | 0 | 98* | 1
Cc1sc(NC(=O)CN2CCN(c3ccccn3)CC2)c(C#N)c1C | / | / | / | / | 5
O=C(c1cccs1)N1CCc2ccccc21 | 15 | 0.9 | 1 | -4 | 7
O=C(COc1cccc2c1CCN(Cc1ccc(Br)cc1)C2=O)NCc1ccco1 | / | / | / | / | 11
Cc1ccc2[nH]c3c(c2c1)CCc1cn[nH]c1-3 | 70* | 0.3 | 0.1 | 88* | 24
Oc1ccc(C=Nc2ccc3ncccc3c2)c(O)c1 | 56* | 0.4 | 0.5 | 48 | 7
CCOc1ccc(-c2cc(C(=O)N3CCN(c4ccccn4)CC3)c3ccccc3n2)cc1 | 6 | 0.9 | 0.8 | 21 | 9
COCCn1c(SCC(=O)Nc2nnc(C)s2)nnc1-c1c[nH]c2ccccc12 | 19 | 0.8 | 0.5 | 51* | 3
CCOC(=O)N1CCC(N2Cc3cccc(C(=O)NCc4ccccn4)c3C2=O)CC1 | 74* | 0.3 | 0.1 | 95* | 16
CCOc1ccc(N2C(=O)CC(S/C(N)=N/N=C/c3cccs3)C2=O)cc1 (configuration not stated) | / | / | / | / | 7
O=C(OCC(=O)N1CCCCC1)c1c[nH]c(=O)[nH]c1=O | 1 | 1 | 0.1 | 89* | 5
COc1cccc(N2CCN(C(=O)c3[nH]c(C)c(C(C)=O)c3C)CC2)c1 | 23 | 0.8 | 0.7 | 34 | 24
CCN(CC)S(=O)(=O)c1cccc(C(=O)Nc2cccnc2)c1 | -12 | 1.1 | 1.1 | -6 | 4
CC(c1nnc(SCC(=O)N2CCc3ccccc32)n1-c1ccc(Cl)cc1)N(C)C (configuration not stated) | 61* | 0.4 | 0.8 | 21 | 12
O=C(Nc1n[nH]c(C2CCCCC2)n1)C1CCCCC1 | -6 | 1.1 | 1.1 | -9 | 1
COc1ccccc1NC(=O)C1CCCCN1S(=O)(=O)c1ccc(F)cc1 (configuration not stated) | 41 | 0.6 | 2.7* | -169 | 11
O=C1CC(N2CCN(c3cccc(C(F)(F)F)c3)CC2)C(=O)N1c1ccccc1F (configuration not stated) | 47 | 0.5 | 0.2 | 84* | 14
Cc1cc(C)c(S(=O)(=O)NCc2ccncc2)c(C)c1 | 48 | 0.5 | 0.6 | 44 | 22
COC(=O)c1cn(C)c2ccc(S(=O)(=O)N3CCCC3)cc2c1=O | / | / | / | / | 16
O=C(c1cc2nc(-c3ccco3)cc(C(F)(F)F)n2n1)N1CCN(c2ccccc2)CC1 | 63* | 0.4 | 0.3 | 72* | 7
CNC(=O)CSc1nc(N)c2c3c(sc2n1)CCC3 | 3 | 1 | 0.9 | 12 | 6
CC(C)(C)N(Cc1cc2ccccc2[nH]c1=O)C(=O)C1CCCCC1 | / | / | / | / | 7
Nc1cc(=O)[nH]c(SCC(=O)NCC2CCCO2)n1 (configuration not stated) | -12 | 1.1 | 1.2 | -15 | 10
SMILES | CYP2C19 inh | CYP2C19 act | CYP2C9 act | CYP2C9 inhib | Measles CPE
Cc1ccc(CNC(=O)/C=C/c2ccc(S(=O)(=O)N3CCOCC3)cc2)cc1 | / | / | / | / | 3
CCOc1cc(C(=O)O/N=C(\N)c2ccc([N+](=O)[O-])cc2)cc(OCC)c1OCC | 5 | 0.9 | 0.8 | 20 | 10
CCN(CC)S(=O)(=O)c1ccc(NC(=O)CCC2CCCCC2)cc1 | 78* | 0.2 | 0.1 | 93* | 4
COc1ccc(-n2nc(C(=O)N3CCN(c4ccc(F)cc4)CC3)c3ccccc3c2=O)c(OC)c1 | 45 | 0.6 | 0.4 | 56* | 24
CC(C)N(Cc1nc(-c2ccc(Cl)cc2)no1)C(=O)CCC1CCCC1 | 30 | 0.7 | 0.7 | 33 | 7
CCOC(=O)c1c(-c2ccc(C)s2)csc1NC(=O)c1ccco1 | -5 | 1.1 | 1 | -4 | /
COc1ccc(-n2nc(C(=O)O)c3ccccc3c2=O)cc1 | -10 | 1.1 | 1.2 | -23 | 11
O=C(NC1CC2CCC1C2)C1CCN(S(=O)(=O)c2ccc(-c3nn[nH]n3)cc2)CC1 (configuration not stated) | -17 | 1.2 | 0.1 | 87* | 11

From PubChem BioAssay
